Screens deposited in PubChem by several laboratories.
Only some compounds are listed: those with a hit (about 4.2% of all), similar ones and a draw of the others.
V-ATPase pHluor: alters yeast V-ATPase proton transport | S. cerevisiae, pHLuorin cytosolic pH fluorescence | response, % at 10 µM | actives 0.37% (n = 350,000); in the data active = response mostly above about 7.3%, no sharp cut-off; inactive = mostly below about 5.4%; note: actives read high
NALP1 inh: inhibitors of NALP1 inflammasome in yeast; S. cerevisiae NALP1/ASC/caspase-1 growth, X-gal OD620, 72 h; inhibition, % at 10 µM; actives 0.61% (n = 280,000); in the data active = inhibition mostly above about 24%, no sharp cut-off; inactive = mostly below about 32%
TIM10 inh: inhibits growth of TIM10 yeast strain | AID 463195 | S. cerevisiae TIM10 strain growth, BacTiter-Glo luminescence, 24 h | inhibition, % at 10 µM | actives 1.4% (n = 330,000);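 active = inhibition of 40% or more at the single tested concentration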;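 note: wild-type TIM10 isogenic control strain grown at permissive 25 °C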
tim23-1 inh: growth inhibitors of tim23-1 mutant yeast; inhibition, % at 20 µM; AID 463212; S. cerevisiae tim23-1 growth, BacTiter-Glo luminescence, 24 h; actives 1.3% (n = 330,000);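 active = growth inhibition of the mutant yeast at or above 50%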;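 note: temperature-sensitive mutant grown at 25 °C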
tim10-1 inh: inhibits growth of tim10-1 mutant yeast | inhibition, % at 20 µM | S. cerevisiae tim10-1 ts strain growth, BacTiter-Glo, 24 h | actives 2.2% (n = 330,000);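 active = inhibition of at least 40%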;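 note: mutant grown at 25 °C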
NLRP3 yeast inh: NALP3 inhibition in yeast. Yeast reconstituted NLRP3/ASC/caspase-1, beta-gal luminescence, 24 h. inhibition, % at 10 µM. actives 0.39% (n = 330,000). AID 2825;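 active = inhibition of 50% or more; inactive = inhibition below 50%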
tim10-1 conf: confirmation of tim10-1 mutant yeast growth inhibitors | inhibition, % at 20 µM | AID 463213 | S. cerevisiae tim10-1 ts strain growth, BacTiter-Glo, 24 h | actives 56% (n = 7,400) | shares compounds with tim10-1 inh;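 active = inhibition of yeast growth at or above a set limit in either of two repeat tests at 20 µM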;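 note: tim10-1 mutant grown at permissive 25 °C to find synthetic lethal compounds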
Large screens that a line does not name were inactive (follow-up assays come after a bar, where shown).

CC(C)(C)c1ccc(NC(=O)CNC2CCCc3ccccc32)cc1 (configuration not stated)	tim10-1 inh 42 | tim10-1 conf inactive
Cc1cc2c(sc3c(C)ccc(C)c32)c(C)n1	tim10-1 inh 48 | tim10-1 conf inactive
O=C(Nc1nc(-c2cc(Cl)sc2Cl)cs1)c1ccccc1	tim10-1 inh 44 | tim10-1 conf inactive
Cc1ccnc(NC(=O)CCc2c[nH]c3ccccc23)c1	none
CCC(=O)Nn1cnc2c(c1=O)C1(CCCCC1)Cc1ccccc1-2	tim10-1 inh 50 | tim10-1 conf 37
CC1(C)SC(=S)N(/N=C/c2ccccc2O)C1N(O)C(=O)Nc1ccccc1 (configuration not stated)	none
CCOC(=O)C1=NNC(C(=O)c2ccc(Cl)cc2)C1c1ccc(OC)cc1 (configuration not stated)	none
COc1cccc(CN(C(=O)/C=C/c2ccc(Cl)cc2)C2CCS(=O)(=O)C2)c1 (configuration not stated)	none
COCCN(C(=O)C1CC1)c1nnc(-c2ccc(C)cc2)s1	none
N#Cc1cc([N+](=O)[O-])ccc1NC(=O)COC(=O)CCC1CCCCC1	tim10-1 inh 45.3 (no result: V-ATPase pHluor) | tim10-1 conf 37.0
O=C(N/N=C/c1cccc(Cl)c1)C(c1ccncc1)N1CCOCC1 (configuration not stated)	none (no result: NALP1 inh)
